We go through 17 compounds from publication PMC5540273 (PLoS ONE, 2017).

Test systems include MAP4K2; MAP4K3; MAP4K4; MAP4K5; MAPKAPK2; MAPKAPK5; MARK1; MARK2; MARK3; MARK4.
Common to all, as to conditions: concentration: 1 μM, replicates: in singlicate; n = 1
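Further: KINOMEscan kinase panel screen.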

For `O=C(Nc1n[nH]c2cc(-c3ccsc3)ccc12)C1CC1` [SB-732932], the “%Inh” value with MAP4K2 was found to be 25%; in the test on MAP4K3, 0%; with MAP4K4 it was 18%; with MAP4K5, 2%; in the test on MAPKAPK2, 0%; in the test with MAPKAPK5 it was 24%. Besides, the “%Inh” value in the test with MARK1 was 0%; with MARK2, 24%; in the test on MARK3 it was 0%; with MARK4 it was 12%.
With `NS(=O)(=O)c1cccc(N/C=C2\C(=O)Nc3ccc(S(=O)(=O)Cc4c(Cl)cccc4Cl)cc32)c1` [GSK398099], the “%Inh” value in the test with MAP4K2 was found to be 0%; with MAP4K3, 19%; in the test with MAP4K4 it was 28%; in the test with MAP4K5, 0%; in the test with MAPKAPK2, 20%; in the test with MAPKAPK5, 0%. Further, the “%Inh” value with MARK1, with MARK2, in the test on MARK3 and with MARK4 was 0% in each case.
Take `Cc1ccccc1-c1cc(-c2c[nH]nc2-c2ccccn2)ccn1` [GW680061]: the “%Inh” value with MAP4K2 stood at 0%; in the test with MAP4K3, 0%; in the test on MAP4K4 it was 0%; with MAP4K5, 0%; in the test on MAPKAPK2, 24%; in the test on MAPKAPK5 it was 0%. Moreover, the “%Inh” value in the test on MARK1, with MARK2, with MARK3 and in the test on MARK4 was 0% in each case.
As to `CNc1cc(-c2ccc3c(N)n[nH]c3c2)nc(N)n1` [GSK2224810], the “%Inh” value with MAP4K2 worked out at 22%; with MAP4K3 it was 20%; with MAP4K4, 0%; with MAP4K5, 0%; in the test with MAPKAPK2 it was 49%; with MAPKAPK5, 0%. Further, the “%Inh” value with MARK1 is recorded as 0%; with MARK2, 7%; in the test on MARK3 it was 0%; in the test with MARK4, 0%.
Turning to `Nc1cccc(-c2ccc3c(N)n[nH]c3c2)n1` [GSK2192730], the “%Inh” value in the test with MAP4K2 is on record as 59%; in the test with MAP4K3 it was 0%; in the test on MAP4K4, 0%; in the test with MAP4K5, 0%; in the test with MAPKAPK2, 0%; with MAPKAPK5, 0%. The “%Inh” value is recorded as 0% in the test with MARK1, 10% in the test with MARK2, 0% with MARK3 and 0% with MARK4.
For `Cn1cncc1-c1cc2c(Nc3ccc(OCc4ccccc4)cc3)ncnc2cn1` [GW281179], the “%Inh” value was determined as 0% in the test with MAP4K2; 0% in the test with MAP4K3; 1% in the test with MAP4K4; 0% with MAP4K5; 24% with MAPKAPK2; 0% with MAPKAPK5. The “%Inh” value in the test on MARK1 is listed as 0%; in the test with MARK2, 0%; in the test on MARK3, 0%; in the test on MARK4, 11%.
On to `COc1ccc(CSc2nnc(-c3ccc4c(c3)CCO4)o2)cc1`, for which the “%Inh” value in the test with MAP4K2, in the test on MAP4K3, in the test with MAP4K4, with MAP4K5, with MAPKAPK2 and in the test on MAPKAPK5 was 0% each time. Further, the “%Inh” value in the test on MARK1 was 0%; in the test with MARK2, 21%; in the test on MARK3, 0%; in the test with MARK4 it was 0%.
`Cn1cnc2c(N)ncnc21` [SKF-97623]: the “%Inh” value in the test with MAP4K2 is recorded as 0%; in the test on MAP4K3, 14%; in the test on MAP4K4, 0%; with MAP4K5, 13%; in the test with MAPKAPK2, 25%; in the test on MAPKAPK5 it was 0%. Besides, the “%Inh” value in the test with MARK1, in the test with MARK2, in the test on MARK3 and in the test with MARK4 was 0% each time.
In the case of `CS(=O)(=O)CCNCc1nc(-c2ccc3ncnc(Nc4ccc5c(cnn5Cc5ccccc5)c4)c3c2)cs1.Cl.Cl` [GW569716], the “%Inh” value in the test with MAP4K2 came out at 0%; in the test on MAP4K3, 9%; in the test on MAP4K4, 0%; in the test on MAP4K5, 0%; in the test with MAPKAPK2 it was 19%; in the test with MAPKAPK5, 0%. Besides, the “%Inh” value in the test on MARK1, with MARK2, in the test with MARK3 and in the test with MARK4 was 0% throughout.
Consider `c1ccc(-c2ccnc3[nH]ccc23)cc1` [SB-693578], for which the “%Inh” value in the test on MAP4K2 is given as 32%; in the test on MAP4K3 it was 22%; in the test on MAP4K4 it was 0%; with MAP4K5, 0%; with MAPKAPK2, 26%; in the test with MAPKAPK5 it was 0%. Besides, the “%Inh” value is on record as 100% in the test on MARK1, 0% with MARK2, 0% in the test on MARK3 and 62% with MARK4.
Take `CCn1c(-c2c(N)noc2C)nc2cnccc21` [SB-737856]: the “%Inh” value in the test with MAP4K2 is given as 0%; with MAP4K3, 2%; in the test on MAP4K4, 10%; in the test on MAP4K5 it was 0%; in the test with MAPKAPK2, 19%; in the test on MAPKAPK5, 0%. Besides, the “%Inh” value with MARK1, in the test on MARK2, with MARK3 and in the test on MARK4 was 0% in each case.
For `COC(=O)c1cccc(NC(=O)NC2CCN(c3ccnc(Nc4ccc(F)cc4)n3)C2)c1` (centres unmarked) [GSK1379725], the “%Inh” value stood at 0% in the test with MAP4K2; 0% in the test with MAP4K3; 1% with MAP4K4; 0% in the test on MAP4K5; 15% with MAPKAPK2; 0% in the test with MAPKAPK5. The “%Inh” value with MARK1 stood at 0%; with MARK2 it was 0%; with MARK3, 42%; in the test on MARK4, 0%.
Take `COc1cccc(NC(=O)Nc2ccc(C)c(-c3ccc(C(=O)Nc4ccncc4)cc3)c2)c1` [GSK1398474]: the “%Inh” value with MAP4K2 is 0%; with MAP4K3, 0%; with MAP4K4, 24%; in the test on MAP4K5, 16%; with MAPKAPK2 it was 5%; in the test with MAPKAPK5, 0%. For the same compound, the “%Inh” value in the test with MARK1 came out at 94.1%; with MARK2 it was 18%; in the test with MARK3, 0%; in the test on MARK4, 20%.
As to `Cl.Cl.Cl.N#Cc1ccc(CCNc2nccc(-c3cccc(CN4CCNCC4)c3)n2)cc1` [GSK2137462], the “%Inh” value in the test with MAP4K2 worked out at 0%; in the test on MAP4K3 it was 8%; with MAP4K4, 21%; in the test on MAP4K5, 4%; in the test on MAPKAPK2, 0%; in the test on MAPKAPK5 it was 0%. Besides, the “%Inh” value in the test with MARK1 was determined as 0%; in the test with MARK2, 6%; in the test with MARK3, 25%; in the test on MARK4, 0%.
`Cc1cccc2c(-c3ccncn3)c(-c3ccc(F)cc3)nn12` [GW515532]: the “%Inh” value in the test on MAP4K2 is 0%; with MAP4K3, 12%; with MAP4K4 it was 7%; with MAP4K5, 0%; in the test with MAPKAPK2 it was 8%; with MAPKAPK5, 0%. For the same compound, the “%Inh” value in the test with MARK1 is 0%; in the test on MARK2 it was 0%; in the test with MARK3, 5%; in the test with MARK4, 0%.
As to `COc1cccc(CNC(=O)NC2CCN(c3ccnc(Nc4ccc(F)cc4)n3)C2)c1` (centres unmarked) [GSK1379723], the “%Inh” value amounted to 0% with MAP4K2; 8% in the test with MAP4K3; 2% with MAP4K4; 1% in the test on MAP4K5; 16% in the test with MAPKAPK2; 0% in the test on MAPKAPK5. Moreover, the “%Inh” value in the test on MARK1, with MARK2, in the test with MARK3 and in the test with MARK4 was 0% throughout.
`O=c1cc(N2CCOCC2)nc2n(Cc3ccccc3F)ccn12` [GSK2297428]: the “%Inh” value in the test on MAP4K2, in the test on MAP4K3, in the test with MAP4K4, with MAP4K5, in the test on MAPKAPK2 and in the test on MAPKAPK5 was 0% in each case. Further, the “%Inh” value is 100% with MARK1, 0% with MARK2, 0% in the test on MARK3 and 69% with MARK4.
